In ChEMBL document CHEMBL3988442, “University of Dundee, Small-Polar-MMV Screening Library” (2021):

Assays:
[1] = target: T1, Aspartate--tRNA(Asp/Asn) ligase (Mycobacterium tuberculosis (strain ATCC 25618 / H37Rv)) (UniProt P9WFW3); assay: Assay for Asp RNA synthetase-1 from Mycobacterium tuberculosis; assay type: functional; set-up: scale not given: direction of the effect not stated beside the values; conditions: 30 µM; also: in the data most compounds retested in dose-response had high values
T1 sequence (whole entry): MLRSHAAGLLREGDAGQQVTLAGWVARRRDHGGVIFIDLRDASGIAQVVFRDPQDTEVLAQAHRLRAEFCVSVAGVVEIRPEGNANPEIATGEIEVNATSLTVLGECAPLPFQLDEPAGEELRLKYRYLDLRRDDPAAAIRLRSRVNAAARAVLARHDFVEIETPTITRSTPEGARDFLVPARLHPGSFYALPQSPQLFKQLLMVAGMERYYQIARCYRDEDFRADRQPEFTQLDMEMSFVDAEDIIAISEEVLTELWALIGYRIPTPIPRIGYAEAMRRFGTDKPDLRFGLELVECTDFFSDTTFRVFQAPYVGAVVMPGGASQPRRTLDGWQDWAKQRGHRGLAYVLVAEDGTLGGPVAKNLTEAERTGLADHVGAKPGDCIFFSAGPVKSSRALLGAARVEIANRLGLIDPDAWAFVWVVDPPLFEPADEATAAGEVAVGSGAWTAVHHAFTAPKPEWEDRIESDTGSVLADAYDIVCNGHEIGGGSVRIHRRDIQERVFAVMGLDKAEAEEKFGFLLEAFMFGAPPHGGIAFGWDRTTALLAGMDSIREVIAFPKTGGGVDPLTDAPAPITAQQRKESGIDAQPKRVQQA

[2] = target: Shiga toxin 2 (Escherichia coli O157:H7) (UniProt P09385+P09386); assay: E. coli 0.157:H7 Shiga Toxin SOP - stx2 screening assay; assay type: functional; set-up: scale not given: direction of the effect not stated beside the values; conditions: 30 µM

Structure (SMILES)	Percent Effect [1] [%]	Percent Effect [2] [%]
CCCN(Cc1ccccc1)Cn1nc(C)c2c(C)onc2c1=O	9.28	6.54
CC(=O)N1CC(=O)N(c2ccccc2)CC12CCN(Cc1cccs1)C2 (configuration not stated)	2.3	-33.9
COCCCN1CC2(CCCCN2C(=O)c2ccsc2)CC1=O (configuration not stated)	-3.53	-5.69
Cc1ccc(-c2nc(CN3CCN(S(=O)(=O)N(C)C)CC3)cs2)o1	2.34	-12.2
CCN1CCN(CC(O)c2ccc(F)cc2)CC1 (configuration not stated)	-6.48	19.4
O=c1cc(CN2CCCC2)nc2n1CCCN(Cc1ccsc1)C2	-4.85	-22.4
Cc1[nH]c2ccccc2c1-c1ccnc(NCCN2CCOCC2)n1	7.28	-44.9
Cc1nnc(C(C)N2CCN(Cc3ccc(C#N)cc3)CC2)o1 (configuration not stated)	-2.07	20
CCCN1CCCn2nc(CNS(=O)(=O)c3cccc(C#N)c3)cc2C1	-1.36	28.5
OCC1CCCN1c1cc(N2CCC(OC3CCCC3)CC2)ncn1 (configuration not stated)	-1.79	7.55
CCOc1ccc(Cl)c(C(=O)NCc2ccc(C(=O)NC)cc2)n1	-2.66	13
c1ncn(CC2CN(Cc3csc(C4CCCC4)n3)CCO2)n1 (configuration not stated)	-2.81	13.4
CS(=O)(=O)NC1CCN(C(=O)NCCNc2ccccn2)CC1	3.96	19.1
CCc1c(C)nc2n(c1=O)CC(C(=O)Nc1nc3c(s1)CCCC3)CS2 (configuration not stated)	2.32	-5.2
O=C(c1ccc[nH]1)N1CCC(c2nccn2Cc2ccncc2)CC1	5.61	-10.8
O=C1COc2c(cccc2C(=O)N2CCCCC2Cn2cccn2)N1 (configuration not stated)	-0.721	27.1
CC(=O)Nc1nc(C(=O)NC(C)c2ccc(F)cc2)cs1 (configuration not stated)	-3.46	26.2
O=C(C1CCCCN1Cc1nc(-c2ccco2)no1)N1CCCC1 (configuration not stated)	3.38	27.5
CCn1cnnc1CNC(=O)NC(C)c1cccs1 (configuration not stated)	0.243	-10.2
CN(C)c1ncnc2c1CCN(CC1CCOC1)CC2 (configuration not stated)	-1.82	-26.9
Cc1cnn(CC2CCCN2Cc2nc3ccccc3n2C)c1 (configuration not stated)	3.43	-9.07
CC(=O)N1CCCCC1c1cc(CO)[nH]n1 (configuration not stated)	-3.86	7.89
CCn1cc(CN2CCCn3nc(CCC(=O)NCCO)cc3C2)cn1	0.624	-51
Cc1cnn(C2CCCN(C(=O)c3cnc4ccccc4n3)C2)c1 (configuration not stated)	9.11	25.1
Cc1oncc1C(=O)N1CCC2(C1)CN(c1cccnc1)C(=O)CN2C (configuration not stated)	-6.17	-13.7
COCCc1noc(CN2CCCCC2Cn2cc(C)cn2)n1 (configuration not stated)	-2.46	9.7

Structure (SMILES)	Percent Effect [1] [%]	Percent Effect [2] [%]
COCCCNC(=O)N1CCCC(c2nncn2C)C1 (configuration not stated)	1.97	21.1
CN(C)CC1CN(Cc2nnc(-c3ccccc3Cl)o2)CCO1 (configuration not stated)	-1.66	-41.7
CCn1cnnc1CNC(=O)N1CCC(Cc2cccnc2)CC1	-1.93	2.96
CC(C)c1cc(NC(=O)CN2CCNC(=O)C2)on1	2.59	-3.5
Cc1cc(CN2CCN(C(=O)C(C)C)[C@@H]3CS(=O)(=O)C[C@@H]32)ccc1F	2.51	-10.2
CCCS(=O)(=O)Nc1ccc2c(c1)OCC(C)(C)C(=O)N2C	-4.25	-2.5
CC(C)NC(=O)N1CCC2(CC(=O)N(c3cccc(C#N)c3)C2)C1 (configuration not stated)	5.75	8.35
CN(C)C(=O)N[C@@H]1CN(Cc2ccc3c(c2)OCO3)[C@@H]2CCCO[C@@H]21	-0.291	-7.65
Cc1cnn(C2CCCN(C(=O)c3ccnc(-n4ccnc4)c3)C2)c1 (configuration not stated)	3.27	-22.4
CCc1cc(NCC(O)CN2CCCCC2)n2ncnc2n1 (configuration not stated)	8.06	-8.11
Cc1nccn1-c1cccc(C2CCCN(C(=O)c3cc[nH]n3)C2)n1 (configuration not stated)	-0.309	-32.7
Cc1oc(C)c(C(=O)N2CCCN(Cc3cscn3)CC2)c1C	-1.41	26.2
Cc1nc(CN2CCN(C(=O)COCc3ccccc3)CC2)no1	-0.353	-1.66
Cn1ccnc1CN1CCN(CC(O)c2ccco2)CC1 (configuration not stated)	4.07	20
CCc1nc(CC(=O)N2CCn3c(nnc3C(C)C)C2)cs1	-0.367	-14.7
Cc1nc(C)n(CC2CCCN(c3ncnc4sccc34)C2)n1 (configuration not stated)	1.08	21.2
Cc1nc(C)c(CC(=O)Nc2ncc(C)s2)c(=O)[nH]1	-3.61	30.1
CCN(c1ccc(C(=O)NCCCN2CCOCC2)cc1)S(=O)(=O)CC	4.46	-48.2
N#CCCCS(=O)(=O)N1CCCC1CC(=O)c1cccs1 (configuration not stated)	0.747	12
COC(=O)N1CCc2ccc(NC(=O)c3cn(C)nn3)cc2C1	-0.627	-90
CCN(CC)C(=O)Cn1ccc2cc(NC(=O)C3CCCO3)ccc21 (configuration not stated)	-4.41	-1.75
CC1CN(C(=O)CN(Cc2ccco2)C2CC2)CCO1 (configuration not stated)	3.17	18.9
CC(=O)N1CCCC1c1csc(Nc2cnccn2)n1 (configuration not stated)	3.49	29.9
COc1ccnc(N2CCN(C(=O)Cc3ccc(C#N)cc3)CC2)n1	4.99	8.53
CCc1nc(C2CCCN2C(=O)C2=COCC2)no1 (configuration not stated)	-0.485	-3.44
COc1c(C2CCCN2Cc2c(C)noc2C)c(C)nn1C (configuration not stated)	1.48	6.54

Structure (SMILES)	Percent Effect [1] [%]	Percent Effect [2] [%]
CC(C)(C)c1nnc(CN2CCOC(Cn3cncn3)C2)o1 (configuration not stated)	0.0111	8.96
CN(C)C(=O)NCc1cc2n(n1)CCN(C[C@H]1[C@@H]3CNC[C@@H]31)C2	-4.99	-21.2
CNc1cc(CNC(=O)c2ccccn2)nc(-c2ccncc2)n1	-1.21	5.89
COc1cccc(CN(C)C(=O)Nc2ccc3c(c2)OCCO3)c1	16.5	-9.02
Cc1nc(CCCNC(=O)C2CC(=O)N(C(C)(C)C)C2)sc1C (configuration not stated)	-1.3	-11.5
c1ccc(CN2CCN(Cc3cscn3)CC2)cc1	-2.48	3.98
Cc1nc(C)c(CNC(=O)NC(c2nnc3n2CCC3)C(C)C)s1 (configuration not stated)	0.0985	-7.7
N#Cc1cccc(C(=O)N2CCc3ncc(Cn4cccn4)n3CC2)c1	3.32	9.25
CC(C)Cc1nc(OCC(=O)O)c(C#N)c2c1CCC2	0.639	-5.61
Cn1ncc2c(N3CCN(C(N)=O)CC3)nc(C3CCCC3)nc21	1.25	-24.2
N#Cc1ccc(S(=O)(=O)NC(=O)C2CC2)c(C(F)(F)F)c1	4.77	9.71
CN(CC(=O)N1CCCC1Cn1cccn1)C1CC1 (configuration not stated)	-2.14	12.6
CN(Cc1ccccc1O)C(=O)NC1CCCN(c2ncccn2)C1 (configuration not stated)	-4.06	34
Cc1nc(CN2C(=O)CC[C@@H]3[C@H]2CCN3C(=O)NC2CC2)cs1	-0.474	-11.4
CCc1ccc(NC(=O)C2OC(c3cccs3)=NN2C(C)=O)cc1 (configuration not stated)	-1.78	-90
CCc1nc(NCC(=O)N2CCOCC2)c2c(n1)c(C)nn2CC	-2.73	-15.5
O=C(CN1CC(n2cccn2)C1)NCCCc1ccccc1	0	-22.1
CC1=NN(c2ccc(C(=O)N3CCCC(n4ccnc4)C3)cc2)CC1 (configuration not stated)	1.08	-30.6
CCc1nnc(CNCC2CCCN2c2cccnn2)o1 (configuration not stated)	-1.12	-52.3
CCCNC(=O)CCC(=O)Nc1ccc(-n2cncn2)c(F)c1	-1.12	5.57
Cc1n[nH]c(C)c1NC(=O)CN1CCn2c(nnc2C(C)C)C1	0.173	13.2
O=C(NCCc1ccccn1)NC1CCN(c2ncccn2)CC1	1.19	-12.3
Cc1noc(NC(=O)c2ccc(C)c(F)c2)n1	-11.1	-3.27
N#Cc1ccc(OCCOc2ccccc2C(=O)N2CCOCC2)cc1	8.62	-58.2
O=C(NC1(c2cccc(F)c2)CCOCC1)c1ccccn1	-1.19	-49.2
Cc1nnc(N2CC[C@H](OCC3CC3)[C@@H](Cc3ccccc3)C2)s1	9.93	-15.5

Structure (SMILES)	Percent Effect [1] [%]	Percent Effect [2] [%]
O=C(NCC1CC1)[C@H]1C[C@@H]2CCN(Cc3nccs3)C[C@@H]2O1	-3.13	0.967
CC(C#N)CSc1ccccc1NCC(=O)Nc1ccc(F)cc1 (configuration not stated)	2.19	-7.42
COCCOCC(=O)Nc1ccc(C)cc1F	-1.8	2.25
O=C1CC(N(C(=O)c2ccc3c(c2)CCC3)C2CC2)C(=O)N1 (configuration not stated)	0.714	6.53
O=C(CNC(=O)N1CCc2c([nH]c3ccc(Cl)cc23)C1)N1CCOCC1	3.4	-37.6
CN(C)CC(=O)N1CCCC2(CCC(=O)N(CCc3c[nH]cn3)C2)C1 (configuration not stated)	0.773	-43.1
CCc1n[nH]c(C2CN(C(=O)Cn3ccccc3=O)CCO2)n1 (configuration not stated)	0.8	-58
O=C(Cc1cccs1)N1CC[C@H]2[C@@H]1CCC(=O)N2c1cccnc1	-1.62	-9.24
COc1cccc(CCNC(=O)CN2CCCC2c2noc(C)n2)c1 (configuration not stated)	-0.962	22.4
O=C(CSc1nncs1)N1CCN(Cc2ccc(Cl)s2)CC1	-5.38	-5.37
CN(C)CCN1C[C@@H]2CN(C(=O)c3ccsc3)C[C@@H]2C1=O	-4.34	-40.9
Cc1ccc(C(=O)NCCNc2ncccc2C#N)c(=O)[nH]1	-1.85	-19.7
CC(C)NC(=O)CS(=O)(=O)Cc1cc(Cl)c2c(c1)OCCO2	-0.2	-1.92
Cc1ccc(NC2CCN(C(=O)Cc3ccc(C#N)cc3)CC2)nn1	4.2	-11.6
Nc1nc(CN2CCCC(Cn3cncn3)C2)nc2ccccc12 (configuration not stated)	0.466	-13.2
CC(C)C(=O)N1CCC(c2nc(O)cc(-c3ccncc3)n2)CC1	-2.46	3.51
Cc1cccc(N2CC[C@@H]3CN(C(=O)c4ccco4)CCO[C@@H]3C2)n1	-0.221	1.6
CCN(Cc1cccc2c1OCO2)C(=O)C(C)c1cccnc1 (configuration not stated)	1.18	-4.53
Cn1c(CN2CCCC2)nnc1C1CCCN(C(=O)C2CCOCC2)C1 (configuration not stated)	2.71	-6.15
Cc1nc(N2CCOCC2)nc2c1CCN(C(=O)NC1CCCC1)CC2	2.29	-52.5
NC(=O)C1CCN(c2nc3nccc(-c4ccccc4)c3c(=O)[nH]2)CC1	-4.72	-30.6
Cc1cnn(CC2CN(CC(=O)NCCc3cccs3)CCO2)c1 (configuration not stated)	-11.2	6.55
N#CCCN(C(=O)CN1CCCC1C1CCCCC1)c1ccccc1 (configuration not stated)	8.01	-20.8
